Results filed as inconclusive are left out. A number with no mark means an inactive call. Calls of active or inactive are those of the source. Calls follow the shape of the dose curve; as a rule, active = well fitted inhibition curve with a large enough effect; inconclusive = small, poorly fitted or top-dose-only effect; inactive = flat fitted curve, though single readings scatter.
% is scaled to controls: 0 for no effect and ±100 for the full control effect; potency is read from the fitted curve at half-maximal effect.

The subject of this assay is NIH3T3. Nature of the assay: Cytotoxic Profiling of Annotated Libraries Using Quantitative High-Throughput Screening (AID 1296008). Also: nearly all actives have a fitted effect of over 60% in size. The settings on record: Five cell lines viability, CellTiter-Glo ATP luminescence, 48-72 h; max response: active compounds read low. The method in brief: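 Cytotoxicity was measured as CellTiter-Glo ATP luminescence, read after 10 min at room temperature. Compound treatment of the cells lasted 48 or 72 hr at 37 degrees Celsius in a qHTS format.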
For `C=C1[C@@H](C)[C@H]2[C@H](Cc3ccccc3)NC(=O)[C@]23OC(=O)/C=C/C(=O)CCC[C@@H](C)C/C=C/[C@H]3[C@@H]1O`, the Potency was 1160 nM (active).

In the case of `CN(C)c1cc2c(cc1Sc1nc3c(N)nccc3n1CCNCC(C)(C)C)OCO2`, the Potency was 1030 nM (active). Consider `CC(C)(C)[C@]1(O)C[C@@H]2OC(=O)C[C@@]23C(=O)O[C@@H]2OC(=O)[C@@H](O)[C@]213`, for which the max response is 3.76%. In the case of `N#CC(O[C@@H]1O[C@H](CO)[C@@H](O)[C@H](O)[C@H]1O)c1ccccc1` (some centres undefined), the max response was 1.1%.

Take `COC1CC(O[C@H]2CC[C@]3(C)C4CC[C@]5(C)[C@@H](C6=CC(=O)OC6)[C@@H](OC(C)=O)C[C@]5(O)C4CC[C@@H]3C2)OC(C)C1O` (some centres undefined): the max response is -14.3%.

As to `CC(=O)O[C@H]1CN2CCC1CC2`, the max response is 1.29%. For the compound `CC(=O)OC[C@]12C[C@H](O)C(C)=C[C@H]1O[C@@H]1[C@H](O)[C@@H](OC(C)=O)[C@@]2(C)[C@]12CO2`, the Potency was 45.3 nM (active). For `CC1=CC(=O)[C@@H](O)[C@]2(C)C3[C@@H](O)[C@@H]4OC(=O)[C@@H]([C@H]4C)[C@]3(C)C(=O)C[C@@H]12` (some centres undefined), the Potency is 3600 nM (active). In the case of `CC[C@@H]1C[C@H]2CC[C@H](O2)[C@H](C)C(=O)O[C@@H](C)C[C@@H]2CC[C@@H](O2)[C@@H](C)C(=O)O[C@H](CC)C[C@H]2CC[C@H](O2)[C@H](C)C(=O)O[C@@H](C)C[C@@H]2CC[C@@H](O2)[C@@H](C)C(=O)O1`, the Potency is 86.2 nM (active).

(Values after PubChem BioAssay (NCATS).)
